Experimental data taken from PubChem BioAssay.
Active and inactive are the calls of the source. Unless noted, how the calls were made is not given here.

Columns and labels:
[1] = HepG2 liver cancer cell viability effects, profiling panel, resazurin fluorescence, 24 h, PK04 Diversity Set (AID 1172); conditions: higher = more signal; further: test concentration not given here
[2] = basal S. cerevisiae growth modulation, no modifier, primary screen, OD600, strain BY4716, 24 h, basal condition (AID 1173); conditions: OD600, 24 h, higher = more signal, called active from +8 up or from −8 down
[3] = MM1S myeloma cell viability, profiling panel, resazurin fluorescence, basal, 24 h, PK04 Diversity Set (AID 1174); conditions: higher = more signal, called active from +8 up or from −8 down;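 further: MM1S multiple myeloma cell line; test concentration not given here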
[4] = target: Dihydroorotate dehydrogenase (quinone), mitochondrial (Plasmodium falciparum (isolate 3D7)) (UniProt Q08210); assay: PfDHODH enzyme inhibitors, primary screen, biochemical, C-terminal His tag, absorbance 600 nm (AID 1175); conditions: DCIP absorbance 600 nm, higher = more signal, called active from +8 up or from −8 down;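 further: recombinant parasite enzyme with a five histidine tag at its C terminus; test concentration not given here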
Sequence of Dihydroorotate dehydrogenase (quinone), mitochondrial (Plasmodium falciparum (isolate 3D7)) (Q08210 whole entry, looked up): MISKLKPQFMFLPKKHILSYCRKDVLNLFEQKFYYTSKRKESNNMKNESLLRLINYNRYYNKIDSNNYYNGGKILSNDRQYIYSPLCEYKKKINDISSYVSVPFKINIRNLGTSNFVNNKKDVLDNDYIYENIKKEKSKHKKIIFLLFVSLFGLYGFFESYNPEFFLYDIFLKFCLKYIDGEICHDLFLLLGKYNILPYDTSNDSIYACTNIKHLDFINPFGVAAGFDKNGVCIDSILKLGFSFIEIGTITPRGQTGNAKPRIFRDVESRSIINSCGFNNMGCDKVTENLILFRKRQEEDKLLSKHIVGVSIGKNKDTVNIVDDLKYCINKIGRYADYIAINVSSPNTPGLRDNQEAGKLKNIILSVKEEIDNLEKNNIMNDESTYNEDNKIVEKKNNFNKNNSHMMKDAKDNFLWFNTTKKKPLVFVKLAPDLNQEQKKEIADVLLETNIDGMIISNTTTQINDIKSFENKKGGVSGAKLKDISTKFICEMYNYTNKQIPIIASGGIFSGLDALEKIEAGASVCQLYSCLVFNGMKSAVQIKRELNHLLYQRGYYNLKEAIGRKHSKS

[5] = P. aeruginosa biofilm formation inhibitors, primary screen, strain PAO1, LB-PBS medium, absorbance 600 nm (AID 1176); further: test concentration not given here; conditions: P. aeruginosa PAO1 growth/biofilm, A600, 12 h; higher = more signal
[6] = S. cerevisiae RM11-1a growth modifiers, primary screen, strain RM11-1a, OD600, basal, 24 h (AID 1177); conditions: OD600, 24 h, higher = more signal, called active from +8 up or from −8 down;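 further: cultures grown under basal conditions with no added stressor; test concentration not given here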
[7] = E. coli acrAB mutant growth effects, primary screen, E. coli filamentation inducers, strain DRC39, OD650, 24 h (AID 1178); conditions: higher = more signal, called active from +8 up or from −8 down;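 further: growth measured as culture turbidity by optical density at 650 nm; test concentration not given here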
[8] = E. coli acrAB mutant growth effects, primary screen, E. coli filamentation inducers, strain DRC39, OD650, 48 h (AID 1179);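 further: screen aims at cell division blockers that make cells filament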; conditions: E. coli DRC39 delta-acrAB growth, higher = more signal, called active from +8 up or from −8 down
[9] = RPMI8226 myeloma cell viability, profiling panel, resazurin fluorescence, basal, 24 h, PK04 Diversity Set (AID 1180); conditions: higher = more signal;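 further: RPMI8826 multiple myeloma cell line at 5000 cells per well; test concentration not given here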
[10] = target: E3 ubiquitin-protein ligase XIAP (Homo sapiens) (UniProt P98170); assay: XIAP binders, primary screen, biophysical, small-molecule microarray, fluorescence 635 nm (AID 1181); conditions: small-molecule microarray binding, higher = more signal;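 further: score merges 667 nm emission and signal to noise over triplicate slides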
Sequence of E3 ubiquitin-protein ligase XIAP (Homo sapiens) (P98170 whole entry, looked up): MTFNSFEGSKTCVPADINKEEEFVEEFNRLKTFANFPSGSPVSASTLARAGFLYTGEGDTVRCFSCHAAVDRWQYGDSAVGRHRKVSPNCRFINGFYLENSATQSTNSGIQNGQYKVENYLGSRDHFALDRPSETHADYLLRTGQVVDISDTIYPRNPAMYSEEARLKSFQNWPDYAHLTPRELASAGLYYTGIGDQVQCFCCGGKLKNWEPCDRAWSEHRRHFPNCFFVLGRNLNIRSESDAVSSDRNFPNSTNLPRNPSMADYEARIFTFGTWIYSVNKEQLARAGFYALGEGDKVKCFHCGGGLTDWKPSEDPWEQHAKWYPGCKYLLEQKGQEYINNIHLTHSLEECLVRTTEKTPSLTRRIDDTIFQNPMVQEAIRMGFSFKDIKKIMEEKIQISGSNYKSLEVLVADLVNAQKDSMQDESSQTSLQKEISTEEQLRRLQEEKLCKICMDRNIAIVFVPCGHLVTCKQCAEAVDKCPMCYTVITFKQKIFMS

Row | Compound | z-score [1] | z-score [2] | z-score [3] | composite z-score [4] | z-score [5] | z-score [6] | z-score [7] | z-score [8] | z-score [9] | composite z-score [10]
1 | CC(CCN1CCCCc2nc(C)c(C)cc21)=NOC(C)CN1CCCCc2nc(C)c(C)cc21 (stereo not given) | 0.149 | -0.211 (inactive) | -0.29 (inactive) | 0.159 (inactive) | 0.216 (inactive) | 0.596 (inactive) | 0.5 (inactive) | -0.024 (inactive) | 0.643 | 0.24
2 | COCCOC(=O)N1C(=O)[C@@]2(c3ccccc31)[C@H](C(N)=O)[C@H]1C(=O)O[C@H](c3ccccc3)[C@H](c3ccccc3)N1[C@@H]2c1ccccc1OCCO | -1.23 | 0.225 (inactive) | -2.56 (inactive) | 0.692 (inactive) | 0.517 (inactive) | 1.63 (inactive) | 0.201 (inactive) | -0.158 (inactive) | -4.25 | 0.209
3 | CCN1C(=O)[C@H]2[C@H]3[C@H](O)[C@H](O)CC(=NOC(C)CN4CCCCc5nc(C)c(C)cc54)[C@@H]3CC[C@H]2C1=O (stereo not given in full) | -1.3 | -0.0913 (inactive) | -0.669 (inactive) | 0.301 (inactive) | -0.418 (inactive) | 0.002 (inactive) | 0.538 (inactive) | 1.2 (inactive) | -0.889 | -0.211
4 | CCCNC(=O)OC[C@H]1O[C@H](CCON=C2[C@H]3CCn4c(=O)n(-c5ccccc5)c(=O)n4[C@H]3[C@H](O)[C@@H]3O[C@H]23)C=C[C@@H]1Oc1ccc(OC)cc1 | -0.633 | -0.521 (inactive) | -1.52 (inactive) | 0.017 (inactive) | 0.0767 (inactive) | 0.12 (inactive) | 0.621 (inactive) | 1.13 (inactive) | -2.05 | -0.2
5 | COCCCNC(=O)[C@@]1(Sc2ccc(C)cc2)CC(=O)N(Cc2ccccc2)[C@@H]1c1ccc(CO)cc1I | 0.121 | -3.62 (inactive) | -2.46 (inactive) | -0.666 (inactive) | -0.549 (inactive) | -1.02 (inactive) | 0.283 (inactive) | 0.264 (inactive) | -1.78 | 0.106
6 | CCOC(=O)[C@H](CC(C)C)NC(=O)CCC1CC(OC(=O)NCc2cccc3ccccc23)CC2(CCCC(COC(=O)NCCN3CCOCC3)O2)O1 (stereo not given in full) | 1.29 | -0.996 (inactive) | 1.09 (inactive) | -0.247 (inactive) | 0.131 (inactive) | -0.613 (inactive) | -0.404 (inactive) | -0.88 (inactive) | 1.19 | -0.0143
7 | CC(C)=C1C(=O)C(c2ccccc2)=C2CN3C(=O)N(CCc4ccccc4)C(=O)[C@]3(Cc3ccc(F)cc3)[C@H]21 | -1.22 | 0.255 (inactive) | -1.53 (inactive) | -0.0278 (inactive) | 1.4 (inactive) | 0.223 (inactive) | -0.933 (inactive) | -0.853 (inactive) | -0.942 | -0.02
8 | CCN1C(=O)[C@H]2[C@H]3[C@H](O)[C@H](O)CC(=NOCc4ccccc4)[C@@H]3CC[C@H]2C1=O | -0.113 | -1.73 (inactive) | -2.61 (inactive) | -2.05 (inactive) | 0.659 (inactive) | -2.27 (inactive) | -0.717 (inactive) | -0.353 (inactive) | -1.89 | -0.0302
9 | CO[C@@H]1COC(=O)CCC[C@@H](C)[C@H](OC)COC(=O)[C@H](Cc2ccccc2)NC(=O)CC=C[C@H]1C | 0.229 | -0.987 (inactive) | -0.15 (inactive) | 0.615 (inactive) | -0.291 (inactive) | 0.926 (inactive) | 0.024 (inactive) | 0.407 (inactive) | 1.05 | 0.0155
10 | CCCCc1nc2c(c3c1C[C@H](C)OC3)CN(CCC(C)C)CC2 | -0.165 | -2.07 (inactive) | 0.431 (inactive) | -0.847 (inactive) | 0.332 (inactive) | -0.674 (inactive) | 0.56 (inactive) | -0.104 (inactive) | 1.2 | 0.0133
11 | CC(CCC(=O)OC[C@H]1O[C@H](C#Cc2ccccc2)C=C[C@@H]1Oc1ccc(C)cc1)=NO[C@@H](C)c1cn([C@H](CO)Cc2ccccc2)nn1 | 0.0474 | 0.542 (inactive) | 0.925 (inactive) | -2.15 (inactive) | -0.786 (inactive) | -0.0398 (inactive) | -0.26 (inactive) | -1.24 (inactive) | 0.911 | -0.338
12 | CC(C)CON=C1C[C@@H](O)[C@@H](O)[C@@H]2[C@@H]3C(=O)N([C@@H](C)c4ccccc4)C(=O)[C@@H]3CC[C@H]12 | 0.0096 | -1.45 (inactive) | -0.0393 (inactive) | -0.0804 (inactive) | 0.07 (inactive) | 0.351 (inactive) | 0.595 (inactive) | 0.675 (inactive) | 0.333 | -0.166
13 | CC(=O)OC[C@H]1O[C@H](CC=NOC[C@@H](C)[C@H](OCc2ccccc2)C(C)C)C=C[C@@H]1OC(C)=O | 0.643 | 0.904 (inactive) | -0.473 (inactive) | -0.298 (inactive) | 0.0738 (inactive) | -0.0321 (inactive) | 0.204 (inactive) | 0.193 (inactive) | 0.692 | -0.0571
14 | COCCOC(=O)N1C(=O)[C@@]2(c3cc(C#Cc4ccc(OC)cc4)ccc31)[C@H](C(=O)N1CCN(c3ncccn3)CC1)[C@H]1C(=O)O[C@H](c3ccccc3)[C@H](c3ccccc3)N1[C@@H]2c1ccc(OCCO)cc1 | 0.254 | 1.89 (inactive) | 0.468 (inactive) | -1.62 (inactive) | 3.21 (inactive) | 3.06 (inactive) | 0.178 (inactive) | -0.0435 (inactive) | -0.0737 | -0.337
15 | COC(=O)[C@@H]1N=C(c2ccc(OCCCO)cc2)O[C@@H]1c1ccccc1N=[N+]=[N-] | 1.92 | -4.88 (inactive) | 0.856 (inactive) | 0.458 (inactive) | 1.2 (inactive) | -0.82 (inactive) | 2.09 (inactive) | 0.995 (inactive) | 0.0154 | 0.267
16 | CCOC(=O)NN=C1C[C@@H](O)[C@@H](O)[C@@H]2[C@@H]3C(=O)N(C(C)(C)C)C(=O)[C@@H]3CC[C@@H]12 | -0.119 | 0.381 (inactive) | -0.387 (inactive) | 0.0062 (inactive) | -0.495 (inactive) | -1.23 (inactive) | -0.654 (inactive) | -0.0961 (inactive) | -0.559 | 0.167
17 | C=CC[C@]1(C(=O)NCc2ccccc2)N=C(c2ccc(OCCCO)cc2)O[C@H]1c1ccccc1 | 0.527 | -0.127 (inactive) | -0.223 (inactive) | -0.649 (inactive) | -0.193 (inactive) | 1.15 (inactive) | 0.0557 (inactive) | -0.126 (inactive) | -0.0458 | -0.102
18 | CN(C)CCCNC(=O)[C@@H]1c2ccccc2C(=O)N(Cc2ccccc2)[C@H]1c1ccc(CO)cc1 | -0.309 | 0.0396 (inactive) | 0.499 (inactive) | -0.303 (inactive) | -0.233 (inactive) | 0.075 (inactive) | -0.0194 (inactive) | -0.136 (inactive) | 0.791 | -0.0926
19 | CCCCCN1CC=CC23O[C@@H]4C=CCOC(=O)[C@@H]4[C@H]2C(=O)N(CCCCCCO)[C@@H]3C1=O (stereo not given in full) | 0.547 | 0.428 (inactive) | 0.806 (inactive) | -0.473 (inactive) | 0.454 (inactive) | 0.151 (inactive) | 0.282 (inactive) | 0.225 (inactive) | 0.922 | 0.114
20 | COC(=O)[C@@H]1CC[C@H](C)[C@@H](c2ccc(C)cc2)N1C(=O)c1ccc(C=NOC[C@@H](O)COCc2ccco2)cc1 | -0.609 | -0.346 (inactive) | -1.06 (inactive) | 0.13 (inactive) | 0.147 (inactive) | 0.0787 (inactive) | 0.462 (inactive) | 0.663 (inactive) | -1.49 | -0.0891
21 | CCc1cc2c(nc1CC)CCN(CCC(C)=NOC[C@@H](O)COCc1ccco1)C2 | -0.596 | -1.12 (inactive) | -0.24 (inactive) | -0.127 (inactive) | -0.0174 (inactive) | -0.727 (inactive) | 0.377 (inactive) | 0.389 (inactive) | -0.0388 | 0.183
22 | NCCCCCNC(=O)[C@@H]1C[C@@H]2C(=O)N3CCC[C@H]3C(=O)N2[C@@H]1c1cccc(OCCO)c1 | 0.0359 | -0.582 (inactive) | 0.199 (inactive) | -0.801 (inactive) | -0.226 (inactive) | -0.914 (inactive) | 0.0544 (inactive) | -0.109 (inactive) | -0.0506 | 0.522
23 | CCc1cc2c(nc1CC)CCN(CCC(C)=NOC[C@@H](O)[C@H]1O[C@@H]3OC(C)(C)O[C@@H]3[C@H]1O)C2 | -0.595 | 0.0824 (inactive) | -0.244 (inactive) | -0.439 (inactive) | 0.535 (inactive) | -0.752 (inactive) | 0.548 (inactive) | -0.953 (inactive) | -0.269 | -0.365
24 | COC(=O)[C@@]1(Cc2ccc(F)cc2)[C@H]2c3cc(C(=O)N(C)C)n(Cc4ccc(OC)c(OC)c4)c3C[C@H]2CN1C(=O)c1ccccc1 | -1.05 | -0.0211 (inactive) | -1.8 (inactive) | -3.71 (inactive) | 3.14 (inactive) | 0.348 (inactive) | -0.252 (inactive) | -1.45 (inactive) | -0.484 | 0.276
25 | CC=CC1=C(CO)[C@H](O)[C@H]2O[C@H]2[C@H]1O | -0.557 | 0.977 (inactive) | -0.667 (inactive) | 0.439 (inactive) | -0.47 (inactive) | 0.618 (inactive) | -0.227 (inactive) | -0.299 (inactive) | 0.0421 | 0.0774
